Screens from PubChem.
IL1B secr inh: qHTS for Inhibitors of Inflammasome Signaling: IL-1-beta AlphaLISA Primary Screen; THP-1 LPS/ATP IL-1B secretion, AlphaLISA, 16 h; stronger effect = lower value; AID 743279, 2014; actives 4.7% (n = 360,000); activity change, % at 57.5 µM; in the data active = activity change below about -50%; inconclusive = mostly about -30% to -49%
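Secreted IL-1B measured by AlphaLISA bead assay after 16 h compound exposure of THP-1 cells; compounds (final up to 57.5 uM) added 1 h before LPS (250 ng/mL) and ATP (1.25 mM) stimulation; lower signal means less secretion.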
RORg inh: qHTS for inhibitors of ROR gamma transcriptional activity. actives 5.4% (n = 310,000). Potency, µM (top dose mostly 53.6 µM), for the others: at the top dose activity change, negative = inhibition, usual class: inhibitors. Drosophila S2 Gal4-RORgamma UAS-luciferase reporter, 20 h; also: potency is read from the fitted curve at half-maximal effect; nearly all actives have a fitted effect of over 60% in size
Target sequence (P51450 whole entry, looked up, the tested form may be a part): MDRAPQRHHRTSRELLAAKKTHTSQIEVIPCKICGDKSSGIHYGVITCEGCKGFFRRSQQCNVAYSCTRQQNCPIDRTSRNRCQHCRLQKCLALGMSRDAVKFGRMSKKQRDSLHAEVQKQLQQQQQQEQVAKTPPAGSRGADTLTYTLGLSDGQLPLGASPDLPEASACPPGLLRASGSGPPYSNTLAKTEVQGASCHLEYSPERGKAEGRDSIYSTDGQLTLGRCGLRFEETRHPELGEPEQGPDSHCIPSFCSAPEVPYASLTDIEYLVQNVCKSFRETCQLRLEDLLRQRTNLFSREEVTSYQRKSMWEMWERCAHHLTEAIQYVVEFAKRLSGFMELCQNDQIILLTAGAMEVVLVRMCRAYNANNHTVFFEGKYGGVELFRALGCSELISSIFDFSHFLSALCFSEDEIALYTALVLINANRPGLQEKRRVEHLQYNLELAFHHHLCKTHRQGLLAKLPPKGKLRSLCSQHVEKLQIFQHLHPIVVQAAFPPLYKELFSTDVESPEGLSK
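Stable Schneider cell line, Gal4 DNA-binding domain fused to ROR gamma, UAS-luciferase. Cmpd 1 hr RT → CuSO4 700 uM final → 20 hr RT → luciferase reagent 10 min → luminescence.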
DT40 TDP1 no CPT: qHTS for Inhibitors of human tyrosyl-DNA phosphodiesterase 1 (TDP1): qHTS in cells in absence of CPT; DT40 Tdp1-/- hTDP1 cells, no CPT, ATP luminescence, 48 h; Potency, µM (doses to about 46.2 µM), for the others: at the highest dose activity change, negative = growth inhibition, hits mostly inhibitors; actives 15% (n = 420,000); AID 686978, 2013; also: potency is read from the fitted curve at half-maximal effect; nearly all actives have a fitted effect of over 55% in size
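Growth of hTDP1-complemented DT40 Tdp1-knockout cells is measured by ATP luminescence after at least 48 hr compound exposure at 37 °C, with DMSO substituting for the 20 nM CPT used in the parallel screen.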
TDP1 cell CPT: qHTS for Inhibitors of human tyrosyl-DNA phosphodiesterase 1 (TDP1): qHTS in cells in presence of CPT | chicken DT40 Tdp1-/-;hTDP1 cells + 20 nM CPT, ATP luminescence, 48 h | actives 12% (n = 420,000) | Potency, µM (series often up to 46.2 µM), for the others: top-dose activity change, negative = growth inhibition, usual class: inhibitors | AID 686979, 2013; also: potency is read from the fitted curve at half-maximal effect; nearly all actives have a fitted effect of over 55% in size
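Chicken DT40 Tdp1-/- cells stably complemented with human TDP1 were seeded at 400 cells/well in medium containing 20 nM camptothecin, exposed to pin-transferred compounds, and grown at 37 °C for at least 48 hr. Viability was read as ATP luminescence.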
VP16 counter: VP16 counterscreen qHTS for inhibitors of ROR gamma transcriptional activity; actives 3.5% (n = 310,000); AID 2546, 2010; Potency, µM (highest dose often 53.6 µM), inactives show top-dose activity, negative = inhibition, actives largely listed as inhibitors; Drosophila S2 Gal4-VP16 UAS-luciferase, luminescence, 20 h;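 also: Gal4-VP16 expression switched on by copper sulfate through the metallothionein promoter; potency is read from the fitted curve at half-maximal effect; nearly all actives have a fitted effect of over 50% in size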
LDHA block: qHTS assay for inhibitors of human lactate dehydrogenase; purified LDHA, NADH/diaphorase-resazurin fluorescence; stronger effect = lower value; AID 1347041, 2019; activity change, % (values are at about 110 or 230 µM); L-lactate dehydrogenase A chain (Homo sapiens), P00338; actives 0.15% (n = 480,000); in the data active = activity change below about -30%; inconclusive = mostly about -25% to -30%;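 also: plate controls were DMSO wells for no effect and wells without enzyme for full effect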
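Remaining NADH was detected by diaphorase (0.133 mg/mL) converting 37 µM resazurin to fluorescent resorufin, read at 0 and 20 minutes. The preceding 5-minute room-temperature reaction used 2 nM LDHA, 0.2 mM sodium pyruvate and 0.06 mM NADH at pH 7.4.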
* marks the source's active call; other numbers are inactive results. A selection: hits, their analogues and other compounds. The true share with any hit is near 18%. Unless noted, calls follow the shape of the dose curve; as a rule, active = well fitted curve in the direction sought with a large enough effect; inconclusive = small, poorly fitted or top-dose-only effect, or another doubt; inactive = no such curve, though single readings can be large; an effect the other way counts as inactive or inconclusive. Unless noted, % is scaled to controls: 0 for no effect and ±100 for the full control effect.

`Cc1ccc(NC(=O)CCNC(=O)Cc2ccccc2)cc1C` gave LDHA block -10.
CC(Sc1nnc(C2CC2)n1Cc1ccco1)C(=O)Nc1ccnn1C(C)C (stereo not drawn) was read as LDHA block -6.
For Cc1ccc(N2CCN(CC(O)COc3cccc4ccccc34)CC2)cc1 (stereo not drawn) the results were IL1B secr inh -21, RORg inh 4%, DT40 TDP1 no CPT inconclusive, TDP1 cell CPT inconclusive, VP16 counter -22% and LDHA block -6.
COc1ccc(-c2cc(C(=O)N/N=C/c3ccc4c(c3)OCO4)c3ccccc3n2)c(OC)c1 was read as IL1B secr inh -17, RORg inh -17%, DT40 TDP1 no CPT 1.8µM*, TDP1 cell CPT 9.2µM*, VP16 counter -2% and LDHA block -1.
Screening CCCCNS(=O)(=O)c1ccc(NC(=O)c2c(-c3ccccc3)noc2C)cc1 returned DT40 TDP1 no CPT inconclusive, TDP1 cell CPT inconclusive and LDHA block -13.
For CCOc1ccc(C(=O)N/N=C/c2ccc(-c3ccc(S(=O)(=O)Nc4ncccn4)cc3)o2)cc1 the results were IL1B secr inh -11, RORg inh 6%, DT40 TDP1 no CPT -6%, TDP1 cell CPT -4%, VP16 counter 12% and LDHA block -8.
Screening COc1ccc(S(=O)(=O)N2CCC(C(=O)Nc3cc(C(F)(F)F)ccc3Cl)CC2)cc1 returned DT40 TDP1 no CPT 16µM*, TDP1 cell CPT inconclusive and LDHA block -5.
For O=C1C(=C(c2ccccc2)c2ccccc2)C(Cl)C(Cl)(Cl)c2ccccc21 (stereo not drawn) the results were LDHA block 97.
For CCCn1c2ccccc2c2cnn(CC(=O)NC3CCC(C)CC3)c(=O)c21 (stereo not drawn) the results were IL1B secr inh 10, RORg inh -5%, DT40 TDP1 no CPT 4%, TDP1 cell CPT -3%, VP16 counter -9% and LDHA block -4.
For COc1ccc(CNC(=O)CCC2N=C3c4ccccc4N=C(SCc4ccccc4F)N3C2=O)cc1 (stereo not drawn) the results were DT40 TDP1 no CPT inconclusive, TDP1 cell CPT inconclusive and LDHA block -9.
Screening FC(F)(F)c1n[nH]c(=S)n1/N=C/c1ccco1 returned IL1B secr inh 11, RORg inh -14%, DT40 TDP1 no CPT 5%, TDP1 cell CPT -3%, VP16 counter 12% and LDHA block -13.
Screening S=c1[nH]nc(-c2ccco2)n1/N=C/C=C/c1ccccc1 returned IL1B secr inh 13, RORg inh 2.5µM*, DT40 TDP1 no CPT inconclusive, TDP1 cell CPT 5%, VP16 counter inconclusive and LDHA block -3.
Cn1c(C(O)c2ccc3c(c2)OCO3)nc2ccccc21 (stereo not drawn) was read as IL1B secr inh 13, RORg inh 4%, DT40 TDP1 no CPT inconclusive, TDP1 cell CPT 16µM*, VP16 counter 0% and LDHA block 1.
For COc1ccc(-c2nc3cc(NC(=O)COc4ccc(C)cc4)ccc3o2)cc1 the results were LDHA block -4.
CCCC(=O)N(CCN(C(=O)CCC)c1ccccc1)c1ccccc1 was read as IL1B secr inh -21, RORg inh -24%, DT40 TDP1 no CPT 21µM*, TDP1 cell CPT 12µM*, VP16 counter 18% and LDHA block -2.
NC(=O)c1cc(Cl)ccc1OCC(=O)N1CCC1 was read as LDHA block 3.
Screening CC(Sc1nnc2c(Cl)cc(C(F)(F)F)cn12)c1ccc(F)cc1 (stereo not drawn) returned LDHA block -1.
Nc1nc(N)c2cc(Sc3ccc4ccccc4c3)ccc2n1 was read as IL1B secr inh inconclusive, RORg inh inconclusive, DT40 TDP1 no CPT 8.2µM*, TDP1 cell CPT 18µM*, VP16 counter inconclusive and LDHA block 2.
For O=C(NC1CCCCC1)C(C1CC1)n1c(=O)c(-c2ccccc2)nc2ccccc21 (stereo not drawn) the results were IL1B secr inh -10, DT40 TDP1 no CPT 16µM*, TDP1 cell CPT inconclusive and LDHA block -4.
O=C(c1ccc2c(c1)N(Cc1ccccc1F)C(=O)c1ccccc1S2(=O)=O)N1CCC(Cc2ccccc2)CC1 was read as DT40 TDP1 no CPT 21µM*, TDP1 cell CPT 16µM* and LDHA block -9.
For Cc1ccc(C)c(N2CCN(C(=O)c3cc(S(=O)(=O)N4CCC(C)CC4)cn3C)CC2)c1 the results were DT40 TDP1 no CPT inconclusive, TDP1 cell CPT 16µM* and LDHA block -1.
`O=C1Nc2c(Cl)cc(Cl)cc2C1=O` gave IL1B secr inh -93*, DT40 TDP1 no CPT 10µM*, TDP1 cell CPT 7.3µM* and LDHA block 37.
Screening CC12CCC(C/C1=N\O)C2(C)C (stereo not drawn) returned LDHA block 0.
For CCN(CC)c1ccc(/C=C(\C#N)c2ccccn2)cc1 the results were IL1B secr inh inconclusive, RORg inh 6.3µM*, DT40 TDP1 no CPT 2.6µM*, TDP1 cell CPT 2.6µM*, VP16 counter 7.1µM* and LDHA block -6.
CCOC(=O)Cn1c(CN(C)Cc2ccccc2)nc2c1c(=O)n(C)c(=O)n2C was read as IL1B secr inh -11, DT40 TDP1 no CPT 12µM*, TDP1 cell CPT 9.2µM* and LDHA block 3.
CC(Cc1ccccc1)NC(=S)CN1CCCC1=S (stereo not drawn) was read as IL1B secr inh -19, RORg inh 8.9µM*, DT40 TDP1 no CPT 0%, TDP1 cell CPT -18%, VP16 counter inconclusive and LDHA block -5.
Screening Cc1cccc(C(=O)Nc2sc3c(c2C(=O)O)CCCC3)c1 returned IL1B secr inh -13, RORg inh 16%, DT40 TDP1 no CPT inconclusive, TDP1 cell CPT 16µM*, VP16 counter -3% and LDHA block -22.
`CCCC/C(=N\NC(C)=O)c1ccccc1` gave LDHA block 0.
Screening Cc1cc(-c2nnc(CSc3nnc(NC(=O)c4ccc(C(C)(C)C)cc4)s3)o2)ccc1[N+](=O)[O-] returned IL1B secr inh 0, RORg inh 20%, DT40 TDP1 no CPT 21µM*, TDP1 cell CPT inconclusive, VP16 counter 4% and LDHA block -12.
